Pf growth 48h: P. falciparum growth inhibition at 48 hours (one generation). 310,000 tested, 5.9% active. Potency, µM (top dose mostly 28.7 µM), without a hit: top-dose activity change, negative = inhibition, hits mostly inhibitors. P. falciparum luciferase growth in erythrocytes, 48 h. AID 504832; further: on the % scale 0 is the no-effect control and ±100 the full control effect
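Luminescence readout; reporter = integrated firefly luciferase in P. falciparum. RBC culture at 2% hematocrit, 0.1% parasitemia final, 37 C/5% CO2; decreased signal taken as growth inhibition.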
NS1 function inh: influenza NS1 inhibition; Potency, µM (series often up to 46.1 µM), for the others: at the highest dose activity, positive = more growth; 270,000 tested, 0.4% active; AID 2326; calls by dose curve; further: actives are rising curves; nearly all actives have a fitted effect of over 50% in size
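Read-out: OD600 growth recovery of NS1-expressing budding yeast. Cells grown overnight at 30C in -URA glucose medium, washed, resuspended and diluted 1:100 in 2% galactose assay medium, pH 6.0. Same strain lacking NS1 served as positive control.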
Pf growth 96h: P. falciparum growth inhibition at 96 hour, primary screen for plastid delayed-death inhibitors; P. falciparum luciferase reporter growth, 96 h; Potency, µM (doses to about 28.7 µM), inactives show at the top dose activity change, negative = inhibition, actives largely listed as inhibitors; 320,000 tested, 6.9% active; AID 504834; further: on the % scale 0 is the no-effect control and ±100 the full control effect
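P. falciparum expressing integrated firefly luciferase grown in erythrocytes (2% hematocrit, 0.05% parasitemia final) with compounds for 96 hours at 37 C, 5% CO2. Growth inhibition read as loss of luminescence after adding luciferase detection reagent.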
SARS PLpro yeast: inhibitors of SARS-CoV papain-like protease in yeast | S. cerevisiae expressing SARS-CoV PLpro, growth rescue | Potency, µM (series often up to 32.9 µM), for inactives: at the highest dose activity, positive = growth rescue, most hits filed as activators | 330,000 tested, 0.19% active; calls by dose curve; further: 0% is about no effect; nearly all actives have a fitted effect of over 55% in size
HCV inhibitor: HCV inhibition. AID 651820. 340,000 tested, 3.4% active. Potency, µM (series often up to 41.8 µM), without a hit: at the highest dose activity change, negative = inhibition, most hits filed as inhibitors. Huh7.5.1 HCVcc-Cre infection, luciferase reporter, 44 h; further: on the % scale 0 is the no-effect control and ±100 the full control effect
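Luciferase read-out (15 sec integration) after a 15 min room-temperature substrate step quantifies HCVcc-Cre infection. Cells, 1,000 per well, had compound added 4 h post-plating, then virus at ~0.5 moi, and were cultured 44 h.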
AMA1 RON2 block: AMA1-RON2 (P. falciparum) interaction inhibition; AlphaScreen AMA1-biotinylated RON2 peptide binding; 360,000 tested, 0.2% active; Potency, µM (series often up to 58.2 µM), inactives show at the top dose activity change, negative = inhibition, actives largely listed as inhibitors;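 further: 0% = vehicle wells and -100% = peptide control; nearly all actives have a fitted effect of over 45% in size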
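AMA1 (3D7) with his tag at 25 nM final met compounds first, then biotinylated RON2 peptide at 25 nM; detection used donor plus acceptor beads, 10 µg/mL apiece, read by AlphaScreen after 30 min at room temperature.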
* hit, by the source's call; i = inactive; ? = inconclusive; . = no result given; [ ] = dose if it differs, or a comment. Most compounds without a hit are left out; they make up all but 12% or so of the library. Unless noted, the call rests on the fitted dose curve; in most records, active means well fitted curve in the direction sought with a large enough effect; inconclusive means small, poorly fitted or top-dose-only effect, or another doubt; inactive means no such curve, though single readings can be large; an effect the other way counts as inactive or inconclusive. Potency means the concentration at half of the fitted maximal effect.

SMILES	Pf growth 48h	NS1 function inh	Pf growth 96h	SARS PLpro yeast	HCV inhibitor	AMA1 RON2 block
O=C(NCc1ccc(F)cc1)c1c2c(nc3ccccc13)CCN(Cc1ccccc1)C2	?	1%	0%	?	4%	10%
Cc1ccsc1CN(C)Cc1nc(C2CC2)no1	14%	5%	27%	0%	6%	16%
COc1ccc(C2=NN(C(=O)/C=C/c3ccccc3)C(c3ccccc3)C2)c(OC(C)=O)c1 (stereo not given)	13µM*	28%	?	15%	?	-19%
C/C(=C\c1ccco1)CN1CCN(Cc2ccc(C)o2)C(CCO)C1 (stereo not given)	-9%	-1%	25%	0%	-11%	-1%
COc1ccccc1C(=O)Nc1ccc2oc(-c3ccc(F)cc3)nc2c1	5%	-14%	10µM*	-9%	?	-6%
COc1cc(C2CC(=O)Oc3c(C(CCN4CCCC(C)C4)c4ccc(N(C)C)cc4)c(OC)cc(OC)c32)cc(OC)c1OC (stereo not given)	13µM*	-48%	?	-4%	16%	-27%
CCOC(=O)C1CCN(C(=O)COc2ccc(S(=O)(=O)N3CCCC3)cc2C)CC1	-21%	-4%	3.3µM*	1%	-26%	-3%
CC(CCc1ccccc1)N1CCN(Cc2ccccc2)CC1 (stereo not given)	26%	20%	12µM*	-3%	3%	-4%[11.6 µM]
O=C(NC(=O)c1c(F)cccc1F)O/N=C1\CCCc2occc21	2.3µM*	-4%	22%	2%	25%	-4%
COCCNC(=O)c1ccc2c(=O)n(Cc3ccco3)c(SCC(=O)NC3CCCC3)nc2c1	.	-4%	12µM*	10%	-4%	0%
CCOc1ccc2nc(NC(=O)CSc3nnnn3C3CCCCC3)sc2c1	39%	-39%	4.1µM*	-5%	-2%	-21%
CC(=O)COc1nc2c(c(-c3ccco3)c1C#N)CCc1ccccc1-2	12µM*	-3%	12µM*	1%	11µM*	-28%
COC(=O)C(NC(=O)COc1ccccc1)(Nc1nc2c(s1)CCCC2)C(F)(F)F (stereo not given)	?	-8%	10µM*	-18%	1%	3%
Cc1nnc(C)c2c(C)n(-c3ccc4ncccc4c3)c(C)c12	?	2%	0%	1%	-18%	-14%
Cc1cc(NC(=O)COc2ccc(C)c(C)c2)no1	73%	-2%	?	8%	0%	19%
CCOC(=O)C1(C)NC(c2ccco2)C2C(=O)N(CC)C(=O)C21 (stereo not given)	-3%	4%	2.9µM*	3%	14%	-6%
CCOC(=O)CCCNC(=O)CN1C(=O)NC(c2ccccc2)(c2ccccc2)C1=O	?	-25%	?	0%	-8%	4%
O=C(NCC1CCCO1)C(c1ccncc1)N(Cc1cccs1)C(=O)Cn1nnc(-c2ccc(F)cc2)n1 (stereo not given)	1%	1%	?	0%	-21%	-2%
O=C(NC(=S)NCCc1ccccc1)c1cccc(Cl)c1	9%	2%	7%	0%	17%	52%
COc1ccccc1/C=C1\SC(=S)N(CCC(=O)Nc2cc(C)on2)C1=O	-7%	28%	9.3µM*	0%	?	3%
C/C(=N\NC(=O)c1c(C)nc2ccccn12)c1ccc(O)cc1O	?	0%	3.3µM*	0%	6.3µM*	-13%
COC(=O)C1C(=O)C=C(Nc2ccc(F)cc2)CC1c1ccc(OC)cc1 (stereo not given)	-5%	-4%	-28%	-20%	10%	1%
CCOC(=O)C(N)CSC1CC(=O)N(c2ccc(C(=O)OC)cc2)C1=O (stereo not given)	54%	-7%	5.2µM*	?	-11%	-17%
S=c1[nH]nc(-c2ccccn2)n1/N=C/c1ccc(-c2ccccc2Br)o1	15%	.	29%	-3%	3%	-11%
O=C(C(=Cc1ccccc1)CN1CCCCC1)c1ccccc1	.	.	.	.	2.2µM*	-6%
SMILES	Pf growth 48h	NS1 function inh	Pf growth 96h	SARS PLpro yeast	HCV inhibitor	AMA1 RON2 block
COc1ccc(-n2nc3c(N4CCCC(C(=O)NCc5ccccc5C)C4)nnc(C)c3c2C)cc1 (stereo not given)	12µM*	.	2.1µM*	-3%	.	.
CC1(C)OC(=O)C(=Cc2ccc(-c3ccc(Cl)c(C(=O)O)c3)o2)C(=O)O1	15µM*	.	?	5%	8%	3%
O=C(O)c1cc(-c2ccc(-c3ccc(-c4cc(C(=O)O)c5cc(Cl)ccc5n4)cc3)cc2)nc2ccc(Cl)cc12	.	8%	.	.	.	.
O=C(Cn1nc(C(F)(F)F)c2c1CCC2)Nc1ccccc1C(F)(F)F	-24%	-4%	i	3%	1%	-13%
COC(=O)[C@@]1(Cc2ccc(OC)cc2)[C@H]2c3cc(C(=O)N4CCCC4)n(CCc4ccc(OC)c(Br)c4)c3C[C@H]2CN1C(=O)c1ccccc1	.	.	.	.	.	-2%
CN(CC1CCOCC1)C(=O)CC1C(=O)NCCN1C/C=C/c1ccccc1 (stereo not given)	6%	0%	4.7µM*	1%	6%	1%
O=C1C=C(NCc2ccco2)CC(c2ccc(Cl)cc2)C1 (stereo not given)	-12%	-9%	-12%	-7%	?	12%
CC1CN(C(=O)COc2coc(CN3CCc4ccccc4C3)cc2=O)CC(C)O1 (stereo not given)	21%	.	-4%	0%	16%	20%
COc1cc2c(cc1OC)-c1cc(NC3CCCCCCC3)nc(=O)n1CC2	?	-51%	7.4µM*	14%	-11%	0%
Cc1ccc(CCNC(=O)C2CC(=O)N(C3CCCCC3)C2)cc1 (stereo not given)	8%	-9%	1.5µM*	1%	8%	-4%
OC(COc1ccc(Cl)cc1)CN1CCC(Cc2ccccc2)CC1 (stereo not given)	-14%	5%	?	0%	?	0%
Cc1ccc2nc(NC(=O)c3ccc(S(=O)(=O)N4CCCc5ccccc54)cc3)sc2c1	?	17%	?	5%	?	15%
COc1ccccc1NC(=O)CCn1c(=O)c2cccn2c2ccccc21	-8%	-3%	33%	?	-29%	0%
CCc1cc2c(Sc3nc4ccccc4s3)ncnc2s1	1.9µM*	-6%	?	0%	6%	-18%
C=C(Br)CN(C)CC(=C)Br	.	0%	.	.	.	.
Cc1cc(C)cc(OCC(=O)NNC(=O)c2ccccn2)c1	5.2µM*	.	3.3µM*	-2%	?	76%
Cc1ccc(N2CC(O)CSC2=Nc2ccccc2)cc1 (stereo not given)	.	.	.	.	.	0%
